This is an account of results in PubChem BioAssay (NCATS).

Test [1] has as its target Transient receptor potential cation channel subfamily V member 1 (Homo sapiens) (UniProt Q8NER1). Nature of the test: HTS Assay for Compounds that Act as Enhancers of the Vanilloid Receptor 1 (AID 488979). Further: 0% is about no effect. The essentials:
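Calcium influx kinetics via Fluo-8 (480/520 nm) in TRPV1-expressing cells, 2000/well cultured overnight at 35.5C. Compound-alone read 3 min (agonist phase), followed by EC20 capsaicin challenge for 2 min (enhancer phase).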

In test [2] the target is Thyrotropin receptor (Homo sapiens) (UniProt P16473). As to the kind of experiment: qHTS Assay for Antagonists of the Thyroid Stimulating Hormone Receptor (AID 488980). Further: series mostly up to about 58 µM; 0% is about no effect. The essentials: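 HEK293 cells transfected with human TSHR, suspended in HEPES-buffered HBSS with 70 uM RO 20-1724, were treated with compounds plus TSH at EC80 (4 nM final). cAMP was measured by competitive HTRF (cryptate anti-cAMP antibody, cAMP-d2 acceptor).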

Test [3] addresses D(1A) dopamine receptor (Homo sapiens) (UniProt P21728). As to the kind of experiment: HTS Assay for Allosteric Agonists of the Human D1 Dopamine Receptor: Primary Screen for Agonists (AID 488981). Further: 0% is about no effect. The essentials: (§1)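 Calcium flux in an inducible, force-coupled HEK293 Trex D1 line (overnight at 30 C): agonist mode is the 180 s kinetic read after compound; potentiator mode is the following 180 s read after dopamine at EC20.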

The target is the same in test [4]. Nature of the test: HTS Assay for Allosteric Agonists of the Human D1 Dopamine Receptor: Primary Screen for Potentiators (AID 488982). Further: 0% is about no effect. The essentials:
as §1

Test [5] can be described thus: Validation screen for small molecules that induce genotoxicity in human embryonic kidney (HEK293T) cells expressing luciferase-tagged ELG1 (AID 493106). Further: 0% is about no effect. The essentials:
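qHTS format; 2,000 HEK293T ELG1-luc cells/well; 23 nL compound via pin tool; 16 hr, 37 °C/5% CO2; ONE-Glo, 30 min RT; luminescence read.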

Test [6] addresses ATPase family AAA domain-containing protein 5 (Homo sapiens) (UniProt Q96QE3). As to the kind of experiment: Validation screen for small molecules that inhibit ELG1-dependent DNA repair in human embryonic kidney (HEK293T) cells expressing luciferase-tagged ELG1 (AID 493107). Further: nearly all actives have a fitted effect of over 70% in size. Further: potency means the concentration at half of the fitted maximal effect. The essentials: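 ELG1-luciferase HEK293T reporter; 5-fluorouridine + compound/DMSO, 16 hr, 37 °C, 5% CO2; ONE-Glo 30 min RT; luminescence read, qHTS format.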

Test [7] has as its target Thyrotropin-releasing hormone receptor (Homo sapiens) (UniProt P34981). Nature of the test: qHTS for Small Molecule Agonists and Allosteric Enhancers of Human TRH Receptor: Validation Screen for Agonists (AID 493127;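 active means calcium activation more than 3 SD above the typical response in the agonist read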;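 further: intracellular calcium rise by fluo-8 fluorescence before TRH EC20 addition; 0% is about no effect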). As to conditions: TRH receptor agonist cell assay; at 2 µM; stronger effect = higher value. The essentials: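 Read-out: intracellular calcium release measured kinetically by FDSS (fluo-8, ex 480/em 530 nm), 1 reading/s after a 10-cycle baseline. TRHR cells, 2000/well, cultured 18 h at 33.5C, dye-loaded at room temp. Compound-evoked positive calcium signal flags agonists.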
(Quantitative high-throughput screening tests each substance at several concentrations.)

Test [8] is described as follows: Nrf2 qHTS screen for inhibitors: Validation (AID 493153; active means well fitted inhibition curve with a large enough effect in the main read-out, with a control signal flat, not every such curve was filed as active). As to conditions: Potency: luciferase luminescence; viability change: measured here: cytotoxicity max response. The essentials:
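Concentration-response test in A549 ARE_Fluc reporter cells (5% FBS OPTI-MEM), compound exposure 18-24 h at 37°C, 5% CO2. Cell viability measured first by CellTiter-Fluor fluorescence; ARE-driven luciferase luminescence then measured as Nrf2 activity.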

Test [9] concerns the target Galactokinase (Homo sapiens) (UniProt P51570). As to the kind of experiment: qHTS Validation Assay for Inhibitors of Human Galactokinase (GALK) (AID 493189). Further: 0% is about no effect. The essentials:
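GALK (5 nM) with 35 uM ATP and 100 uM galactose in HEPES pH8.0, MgCl2, NaCl, DTT, BSA; 1 h at room temperature. Residual ATP read by Kinase-Glo Plus luminescence after 10 min.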

The nature of test [10]: Validation screen for small molecules that induce DNA re-replication in SW480 colon adenocarcinoma cells (AID 504364). Further: 0% is about no effect. The essentials:
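Read-out: total Hoechst intensity of nuclei by fluorescence scanning imager; hits raise the fraction of nuclei with elevated DNA content. Cells received compound for 48 hr at 37 C before a 40 min stain.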

The target of test [11] is Phosphoglycerate kinase, glycosomal (Trypanosoma brucei brucei) (UniProt P07378). As to the kind of experiment: qHTS Validation Assay to Find Inhibitors of Phosphoglycerate Kinase (AID 504547).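 Further: control wells lack PGK and mark full inhibition.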 The essentials: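 Luminescence end-point (Kinase-Glo Plus, 10 min) after a 60 min room-temperature coupled reaction. GAPDH at 100nM final supplies 1,3-BPG to PGK. Buffer: 100mM TEA pH 7.6, 5mM MgCl2, 0.01% Tween-20. Wells lacking PGK served as controls.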

Test [12] has as its target phosphoglycerate mutase (Leishmania major) (UniProt Q4Q090). Nature of the test: qHTS Validation Assay to Find Inhibitors of Phosphoglycerate Mutase (AID 504548).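 Further: end-point luminescence from Kinase-GloPlus after the PGAM reaction; series mostly up to about 58 µM; on the % scale 0 is the no-effect control and ±100 the full control effect.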 Particulars: Potency: inhibition qHTS. The essentials:
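Inhibition of L. major PGAM was assessed by Kinase-GloPlus luminescence following a 45-minute room-temperature reaction with enzyme at 1.25nM final.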

In test [13] the target is Ubiquitin carboxyl-terminal hydrolase 1 (Homo sapiens) (UniProt O94782). As to the kind of experiment: Inhibitors of USP1/UAF1: Pilot qHTS (AID 504865). Further: nearly all actives have a fitted effect of over 35% in size. Further: potency means the concentration at half of the fitted maximal effect. The essentials: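 USP1/UAF1 complex (1nM) preincubated with compound 15 min at room temperature, then Ub-Rho substrate (150nM final) added. Fluorescence read kinetically at 480/540 nm, 6 reads every 60 seconds. Buffer: 50mM HEPES pH 7.8, 0.5mM EDTA, 0.1 mg/ml BSA, 1mM TCEP, 0.01% Tween-20.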

The nature of test [14]: qHTS for Inhibitors of ATXN expression: Validation of Cytotoxic Assay (AID 588349). Further: on the % scale 0 is the no-effect control and ±100 the full control effect. The essentials: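 Cytotoxicity counter-screen: HEK293 cells exposed to compound titrations, 72 hr, 37 degrees C. Read-out is intracellular ATP (CellTiter Glo luminescence) as a viability measure.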
The target of test [15] is D(1A) dopamine receptor (Homo sapiens) (UniProt P21728). Nature of the test: HTS Assay for Allosteric Agonists of the Human D1 Dopamine Receptor: Primary Screen for Antagonists (AID 488983).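 Further: calcium flux response to an EC80 dopamine challenge measured with no-wash dye; on the % scale 0 is the no-effect control and ±100 the full control effect; nearly all actives have a fitted effect of over 65% in size.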 The essentials: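 Calcium flux readout, no-wash dye, inducible HEK293 T-REx D1 line (force-coupled). Compound added after 10 s baseline, 180 s kinetic read; then dopamine at EC80, further 180 s read.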

Test [16] in a line: qHTS for Inhibitors of Cell Surface uPA Generation: Validation Assay (AID 493164).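 Further: RAW 264.7 macrophage cells exposed to compound for 18 h; 0% is about no effect.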 The essentials: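 Compounds are titrated over seven points (2.45 nM–38.3 uM final) onto pre-plated RAW 264.7 cells and incubated for 18 h. Retained intracellular ATP, measured with ATP-Lite, indicates blocked lethal factor entry.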
The target in test [17] is Peptidyl-prolyl cis-trans isomerase NIMA-interacting 1 (Homo sapiens) (UniProt Q13526). Nature of the test: qHTS Validation Assay to Find Inhibitors of Pin1 (AID 504536; active means well fitted inhibition curve with a large enough effect in the polarisation, with a control signal flat, not every such curve was filed as active; the % refers to the polarisation;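 further: 0% = full Pin1 enzyme wells and -100% = no-enzyme wells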). The essentials:
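Fluorescence polarization competition: compounds (titration) displace HiFluor-488-labeled Pin1-1b peptide from Pin1 (0.3 uM final) in pH 7.5 HEPES buffer with DTT, 10 min at room temperature; %Activity normalized to no-enzyme wells, curves fitted.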

The nature of test [18]: qHTS for Inhibitors of ATXN expression: Validation (AID 588378). Further: series mostly up to about 57 µM; on the % scale 0 is the no-effect control and ±100 the full control effect; nearly all actives have a fitted effect of over 75% in size. The essentials:
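Luminescence from an ATXN2-FFLuc reporter in HEK293 cells served as read-out after 24 h compound treatment at 37 degrees C; CellTiter-Fluor fluorescence was recorded first to assess viability.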

Inconclusive results are not listed. Activity calls are given as the source filed them. Unless noted, the call rests on the fitted dose curve; in most records, active means well fitted curve in the direction sought with a large enough effect; inconclusive means small, poorly fitted or top-dose-only effect, or another doubt; inactive means no such curve, though single readings can be large; an effect the other way counts as inactive or inconclusive.

Sequence of Thyrotropin receptor (Homo sapiens) (P16473 whole entry, looked up): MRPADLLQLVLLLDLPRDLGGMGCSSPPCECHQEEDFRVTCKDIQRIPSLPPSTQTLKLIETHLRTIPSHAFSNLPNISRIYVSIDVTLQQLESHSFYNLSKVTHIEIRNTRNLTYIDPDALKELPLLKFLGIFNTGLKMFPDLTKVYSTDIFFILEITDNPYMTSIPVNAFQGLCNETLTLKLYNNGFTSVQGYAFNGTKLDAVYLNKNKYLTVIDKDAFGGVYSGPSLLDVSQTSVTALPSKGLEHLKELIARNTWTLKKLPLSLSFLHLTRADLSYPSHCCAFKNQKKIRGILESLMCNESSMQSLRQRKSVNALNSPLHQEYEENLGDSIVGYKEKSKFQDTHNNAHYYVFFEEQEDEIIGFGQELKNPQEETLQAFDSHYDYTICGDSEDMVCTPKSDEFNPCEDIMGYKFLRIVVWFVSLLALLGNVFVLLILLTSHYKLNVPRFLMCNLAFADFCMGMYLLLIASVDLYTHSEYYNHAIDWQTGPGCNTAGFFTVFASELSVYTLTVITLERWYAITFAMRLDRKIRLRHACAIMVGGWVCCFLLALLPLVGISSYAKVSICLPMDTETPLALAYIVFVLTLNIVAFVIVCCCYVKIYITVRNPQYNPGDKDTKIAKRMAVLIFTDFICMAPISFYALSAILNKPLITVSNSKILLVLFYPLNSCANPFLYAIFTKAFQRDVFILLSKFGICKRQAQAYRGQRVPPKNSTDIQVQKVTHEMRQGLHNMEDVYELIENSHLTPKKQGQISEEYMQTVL
Sequence of Transient receptor potential cation channel subfamily V member 1 (Homo sapiens) (Q8NER1 whole entry, looked up): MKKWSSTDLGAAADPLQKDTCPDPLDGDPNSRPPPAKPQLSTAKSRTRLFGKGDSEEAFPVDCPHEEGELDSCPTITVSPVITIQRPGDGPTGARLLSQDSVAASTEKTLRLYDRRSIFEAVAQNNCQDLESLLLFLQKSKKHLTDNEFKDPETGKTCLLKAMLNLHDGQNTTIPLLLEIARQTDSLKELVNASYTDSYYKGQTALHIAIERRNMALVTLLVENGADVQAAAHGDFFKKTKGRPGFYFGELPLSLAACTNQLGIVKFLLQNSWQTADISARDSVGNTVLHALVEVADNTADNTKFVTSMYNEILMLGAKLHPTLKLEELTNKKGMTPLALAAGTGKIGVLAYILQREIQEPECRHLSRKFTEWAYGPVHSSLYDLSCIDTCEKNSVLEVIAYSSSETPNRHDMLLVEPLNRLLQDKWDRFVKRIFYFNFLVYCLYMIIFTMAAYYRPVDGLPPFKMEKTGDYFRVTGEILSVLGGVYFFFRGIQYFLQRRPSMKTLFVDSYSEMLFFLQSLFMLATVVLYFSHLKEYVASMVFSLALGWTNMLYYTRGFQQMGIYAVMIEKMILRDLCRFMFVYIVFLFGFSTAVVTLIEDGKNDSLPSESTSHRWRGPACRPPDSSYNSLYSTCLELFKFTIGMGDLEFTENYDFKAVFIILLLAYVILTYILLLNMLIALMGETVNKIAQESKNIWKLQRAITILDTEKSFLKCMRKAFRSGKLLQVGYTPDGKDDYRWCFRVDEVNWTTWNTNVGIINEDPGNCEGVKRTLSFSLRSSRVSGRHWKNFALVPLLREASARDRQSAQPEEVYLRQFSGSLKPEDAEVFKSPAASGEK
Sequence of Thyrotropin-releasing hormone receptor (Homo sapiens) (P34981 whole entry, looked up): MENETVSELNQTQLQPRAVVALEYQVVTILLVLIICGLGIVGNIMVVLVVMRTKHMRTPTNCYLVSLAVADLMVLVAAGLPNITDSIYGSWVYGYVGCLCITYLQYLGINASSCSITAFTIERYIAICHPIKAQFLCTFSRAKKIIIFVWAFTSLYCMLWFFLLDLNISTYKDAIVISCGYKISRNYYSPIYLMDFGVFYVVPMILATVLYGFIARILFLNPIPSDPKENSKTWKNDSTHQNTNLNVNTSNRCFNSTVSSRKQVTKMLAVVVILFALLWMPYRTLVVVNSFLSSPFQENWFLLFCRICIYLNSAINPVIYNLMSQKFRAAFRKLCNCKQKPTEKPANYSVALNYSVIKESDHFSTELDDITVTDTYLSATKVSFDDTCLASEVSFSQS
Sequence of Ubiquitin carboxyl-terminal hydrolase 1 (Homo sapiens) (O94782 whole entry, looked up): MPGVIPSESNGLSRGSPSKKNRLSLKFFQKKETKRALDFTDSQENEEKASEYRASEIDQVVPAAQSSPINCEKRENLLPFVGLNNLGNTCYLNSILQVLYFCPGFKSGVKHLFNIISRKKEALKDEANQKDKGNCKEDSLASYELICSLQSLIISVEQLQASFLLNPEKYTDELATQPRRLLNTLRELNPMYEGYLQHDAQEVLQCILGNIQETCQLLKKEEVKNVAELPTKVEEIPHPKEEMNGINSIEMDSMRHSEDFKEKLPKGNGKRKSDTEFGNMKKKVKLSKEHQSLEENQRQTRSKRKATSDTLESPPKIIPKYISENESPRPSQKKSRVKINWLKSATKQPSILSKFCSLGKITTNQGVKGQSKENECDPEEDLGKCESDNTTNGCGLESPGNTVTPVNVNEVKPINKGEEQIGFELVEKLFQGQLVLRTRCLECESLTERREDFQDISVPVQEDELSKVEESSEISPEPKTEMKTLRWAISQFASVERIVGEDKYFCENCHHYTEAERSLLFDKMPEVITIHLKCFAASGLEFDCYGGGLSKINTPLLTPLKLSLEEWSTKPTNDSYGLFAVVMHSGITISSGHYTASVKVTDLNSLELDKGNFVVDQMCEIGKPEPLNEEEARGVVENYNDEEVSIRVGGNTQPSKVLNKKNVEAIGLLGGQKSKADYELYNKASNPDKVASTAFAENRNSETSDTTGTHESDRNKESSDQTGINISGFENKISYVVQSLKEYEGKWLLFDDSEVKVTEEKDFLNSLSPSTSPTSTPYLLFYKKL
Sequence of Galactokinase (Homo sapiens) (P51570 whole entry, looked up): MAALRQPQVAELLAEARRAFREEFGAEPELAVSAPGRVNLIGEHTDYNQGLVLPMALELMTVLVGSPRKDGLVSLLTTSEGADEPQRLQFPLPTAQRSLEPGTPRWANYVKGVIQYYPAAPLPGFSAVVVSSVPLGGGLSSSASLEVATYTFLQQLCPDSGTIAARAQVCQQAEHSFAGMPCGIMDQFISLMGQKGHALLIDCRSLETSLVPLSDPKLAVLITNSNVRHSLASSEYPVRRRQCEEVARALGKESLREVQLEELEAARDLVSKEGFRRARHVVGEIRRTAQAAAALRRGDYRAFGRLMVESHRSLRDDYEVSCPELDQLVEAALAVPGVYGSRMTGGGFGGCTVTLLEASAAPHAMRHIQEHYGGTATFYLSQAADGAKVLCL
Sequence of D(1A) dopamine receptor (Homo sapiens) (P21728 whole entry, looked up): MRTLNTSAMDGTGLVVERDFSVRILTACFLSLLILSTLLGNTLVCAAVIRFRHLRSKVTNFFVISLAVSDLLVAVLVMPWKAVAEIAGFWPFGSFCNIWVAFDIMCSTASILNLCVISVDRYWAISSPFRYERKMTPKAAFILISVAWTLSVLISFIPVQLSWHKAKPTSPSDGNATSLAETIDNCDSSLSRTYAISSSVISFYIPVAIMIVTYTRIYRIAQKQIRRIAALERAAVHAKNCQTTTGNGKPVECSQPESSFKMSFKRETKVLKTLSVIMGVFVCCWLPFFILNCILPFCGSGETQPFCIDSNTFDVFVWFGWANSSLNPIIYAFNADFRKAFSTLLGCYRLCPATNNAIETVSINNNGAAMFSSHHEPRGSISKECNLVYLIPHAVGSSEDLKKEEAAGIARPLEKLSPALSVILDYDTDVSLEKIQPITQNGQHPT
Sequence of Phosphoglycerate kinase, glycosomal (Trypanosoma brucei brucei) (P07378 whole entry, looked up): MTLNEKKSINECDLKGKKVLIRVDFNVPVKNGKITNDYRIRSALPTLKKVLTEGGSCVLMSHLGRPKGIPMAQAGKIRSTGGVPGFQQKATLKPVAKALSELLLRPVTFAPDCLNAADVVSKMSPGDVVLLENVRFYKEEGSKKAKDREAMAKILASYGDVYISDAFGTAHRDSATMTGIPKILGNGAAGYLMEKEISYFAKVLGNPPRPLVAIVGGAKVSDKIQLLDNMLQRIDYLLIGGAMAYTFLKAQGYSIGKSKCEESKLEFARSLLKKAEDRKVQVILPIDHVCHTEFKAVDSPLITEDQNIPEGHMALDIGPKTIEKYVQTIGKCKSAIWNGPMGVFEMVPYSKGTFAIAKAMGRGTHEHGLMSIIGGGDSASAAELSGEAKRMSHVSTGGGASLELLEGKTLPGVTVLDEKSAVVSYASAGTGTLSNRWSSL
Sequence of phosphoglycerate mutase (Leishmania major) (Q4Q090 1-553): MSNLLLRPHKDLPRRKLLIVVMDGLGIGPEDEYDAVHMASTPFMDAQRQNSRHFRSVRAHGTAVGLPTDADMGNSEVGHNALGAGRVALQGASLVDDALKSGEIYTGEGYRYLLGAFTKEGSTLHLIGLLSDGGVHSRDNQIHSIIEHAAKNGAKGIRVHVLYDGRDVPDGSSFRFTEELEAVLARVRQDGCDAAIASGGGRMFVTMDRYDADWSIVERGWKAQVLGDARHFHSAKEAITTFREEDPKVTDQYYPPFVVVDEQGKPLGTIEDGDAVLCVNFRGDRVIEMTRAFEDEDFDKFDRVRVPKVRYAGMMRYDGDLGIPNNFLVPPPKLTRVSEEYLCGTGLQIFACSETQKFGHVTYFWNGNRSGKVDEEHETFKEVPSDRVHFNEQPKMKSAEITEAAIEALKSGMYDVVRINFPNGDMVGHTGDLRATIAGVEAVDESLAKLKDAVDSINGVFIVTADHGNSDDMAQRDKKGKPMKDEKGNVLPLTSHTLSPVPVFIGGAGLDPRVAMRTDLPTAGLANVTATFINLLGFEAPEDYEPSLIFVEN
Sequence of Peptidyl-prolyl cis-trans isomerase NIMA-interacting 1 (Homo sapiens) (Q13526 whole entry, looked up): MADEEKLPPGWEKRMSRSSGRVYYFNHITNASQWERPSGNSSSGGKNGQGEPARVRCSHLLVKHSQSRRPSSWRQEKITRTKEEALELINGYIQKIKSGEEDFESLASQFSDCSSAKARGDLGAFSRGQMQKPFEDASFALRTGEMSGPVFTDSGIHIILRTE

For the compound `N[C@H](C(=O)O)c1cc(O)cc(O)c1`, the result in test [1] and in [2] was inactive. Further, the Potency entry in test [3], in [4], in test [5], in [6], in test [8] and in test [9] was “inactive” throughout. In addition, the Potency entry in [10], in test [11], in test [12], in [13] and in test [14] was “inactive” in each case. Moreover, the activation in test [7] is 0.0625% (inactive). Also, the viability change in [8] was found to be 13.1%.
For the compound `COc1cc2c(CCNC(C)=O)c[nH]c2cc1O`, the outcome in [1], in [2] and in [16] was inactive. The Potency entry in test [3], in [4], in test [15], in test [8], in test [9] and in test [10] was “inactive” each time. The Potency entry in test [17], in [11], in test [12], in [13], in [14] and in [18] was “inactive” in each case. Besides, in test [7], the activation was 0.875% (inactive). Besides, the viability change in [8] was -0.977%.
`N[C@@H](Cc1c[nH]c2ccccc12)C(=O)O`: the result in test [1], in test [2] and in test [16] was inactive. Further, the Potency result in [3], in test [4], in test [15], in [8], in test [9] and in test [10] was “inactive” throughout. Also, the Potency result in test [17], in [11], in test [12], in test [13], in test [14] and in test [18] was “inactive” in each case. In addition, in test [7], the activation is -0.125% (inactive). The viability change in test [8] is -4.03%.
Regarding `C=CC1(C)CC(=O)C2(O)C(C)(O1)C(OC(C)=O)C(O)C1C(C)(C)CCC(O)C12C` (stereo not given), the outcome in [1], in [2] and in test [16] was inactive. In addition, the Potency entry in [3], in test [4], in test [15], in test [8], in test [9] and in [10] was “inactive” throughout. The Potency result in [17], in test [11], in test [12], in test [13], in [14] and in test [18] was “inactive” in each case. In addition, the viability change in test [8] stood at 4.77%.
As to `CCCCOC(=O)NS(=O)(=O)c1sc(CC(C)C)cc1-c1ccc(Cn2c(CC)nc3c(C)cc(C)nc32)cc1`, the result in test [1], in test [2] and in test [16] was inactive. Besides, the Potency entry in test [3], in [4], in [5], in test [9], in [17] and in [11] was “inactive” each time. In addition, the Potency is 8.2 µM (active) in test [6] and 56.2 µM (active) in test [13]. In addition, the activation in test [7] was 2.25% (inactive).
As to `Nc1ncnc2c1ncn2C1CCCC1`, the result in test [1], in [2] and in test [16] was inactive. Further, the Potency result in test [3], in test [4], in test [15], in [8], in test [9] and in test [10] was “inactive” throughout. For the same compound, the Potency result in [17], in [11], in test [12], in test [13], in test [14] and in test [18] was “inactive” each time. The activation in [7] is 1.12% (inactive). For the same compound, the viability change in test [8] amounted to 4.78%.
In the case of `Nc1ccc(CCNc2ncnc3c2ncn3C2OC(CO)C(O)C2O)cc1` (stereo not given), the result in test [1], in test [2] and in test [16] was inactive. The Potency entry in test [3], in test [4], in [15], in [8], in test [9] and in [10] was “inactive” in each case. Further, the Potency entry in test [17], in [11], in test [12], in test [13], in test [14] and in [18] was “inactive” in each case. The activation in [7] was 1.06% (inactive). For the same compound, the viability change in test [8] amounted to 5.22%.
As for `N#C/C(=C\c1ccc(O)c(O)c1)C(=O)NCCc1ccccc1`, the result in [1], in test [2] and in [16] was inactive. Further, the Potency result in test [3], in test [4], in [15], in test [8], in test [9] and in test [11] was “inactive” throughout. Besides, the Potency entry in [12], in test [13] and in [18] was “inactive” throughout. Besides, the activation in test [7] is 0.438% (inactive). The viability change in [8] is -10.3%.
